Measured values reported in the supplement of paper PMC12340641.
Where a name gives a salt, the structure may show the parent alone.

The compounds below were run against IKZF1 (dCK*-IKZF1 fusion in HEK293FT) (UniProt Q13422) (assay: inhibition of IKZF1 HTRF signal (DMSO = 0%, pomalidomide 10 uM = 100%); higher = lower IKZF1 protein level). Conditions: compound concentration: 5 uM, overnight (~20 h).
Chain of IKZF1 (dCK*-IKZF1 fusion in HEK293FT) (Q13422 whole entry, looked up, the tested form may be a part): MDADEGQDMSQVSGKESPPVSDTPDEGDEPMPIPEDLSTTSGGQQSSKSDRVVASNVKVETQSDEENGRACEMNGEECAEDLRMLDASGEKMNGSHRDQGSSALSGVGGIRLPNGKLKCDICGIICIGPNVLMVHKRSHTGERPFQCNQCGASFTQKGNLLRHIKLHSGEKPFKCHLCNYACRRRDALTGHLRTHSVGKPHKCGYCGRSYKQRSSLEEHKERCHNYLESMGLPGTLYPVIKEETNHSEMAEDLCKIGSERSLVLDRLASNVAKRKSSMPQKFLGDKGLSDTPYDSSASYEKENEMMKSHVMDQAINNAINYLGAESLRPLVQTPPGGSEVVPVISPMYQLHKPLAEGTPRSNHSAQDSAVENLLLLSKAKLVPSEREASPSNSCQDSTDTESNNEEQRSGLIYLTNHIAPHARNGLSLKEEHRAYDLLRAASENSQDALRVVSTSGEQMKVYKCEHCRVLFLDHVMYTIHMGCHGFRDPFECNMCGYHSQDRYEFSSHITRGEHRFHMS
Procedure, shortened: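 Values are percent inhibition of IKZF1 signal, normalised plate by plate against vehicle and a reference degrader. HEK293FT cells stably expressing an IKZF1 fusion were seeded at 2000 per well in 384-well plates and exposed to 5 μM compound in single wells overnight at 37 °C. After 30 min lysis at room temperature, lysates were incubated overnight with a commercial HTRF total-IKZF1 antibody kit, and the background-subtracted 665/620 nm time-resolved FRET ratio was read. On each plate, vehicle was set at 0% and the reference degrader at 100%.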
In the case of `CO[C@H]1/C=C/O[C@@]2(C)Oc3c(C)c(O)c4c(O)c(cc(O)c4c3C2=O)NC(=O)/C(C)=C\C=C\[C@H](C)[C@H](O)[C@@H](C)[C@@H](O)[C@@H](C)[C@H](OC(C)=O)[C@@H]1C` [Rifamycin SV Sodium], the “inhibition of IKZF1 HTRF signal” value is reported as -36.7%. `Nc1ccc2cc3ccc(N)cc3nc2c1` was tested, and the “inhibition of IKZF1 HTRF signal” value was 62.9%. For `CO[C@H]1C[C@@H]2CC[C@@H](C)[C@@](O)(O2)C(=O)C(=O)N2CCCC[C@H]2C(=O)O[C@H]([C@H](C)C[C@@H]2CC[C@@H](O)[C@H](OC)C2)CC(=O)[C@H](C)/C=C(\C)[C@@H](O)[C@@H](OC)C(=O)[C@H](C)C[C@H](C)/C=C/C=C/C=C/1C` [Rapamycin], the “inhibition of IKZF1 HTRF signal” value was -24.4%. With `[2H]C([2H])([2H])C(O)(CCO[C@@H](C)[C@H]1CC[C@H]2/C(=C/C=C3/C[C@@H](O)C[C@H](O)C3=C)CCC[C@]12C)C([2H])([2H])[2H]` [maxacalcitol] the “inhibition of IKZF1 HTRF signal” value was -24.6%. For `COC(=O)/C=C/c1cc(O)ccc1O` [erbstatin-analog], the “inhibition of IKZF1 HTRF signal” value was -21.1%. In the case of `CN1CCC[C@@H]1CCO[C@](C)(c1ccccc1)c1ccc(Cl)cc1` [Clemastine Fumarate], the “inhibition of IKZF1 HTRF signal” value is reported as 6.24%. With `O=C1[C@H]2CCCC[C@H]2C(=O)N1CCCCN1CCN(c2nsc3ccccc23)CC1` [Perospirone] the “inhibition of IKZF1 HTRF signal” value was 16.4%. For `CC[N+](C)(CC)CCC[n+]1c(-c2ccccc2)c2cc(N)ccc2c2ccc(N)cc21` [propidium-iodide], the “inhibition of IKZF1 HTRF signal” value was 58.8%. In the case of `Oc1c(I)cc(Cl)c2cccnc12`, the “inhibition of IKZF1 HTRF signal” value is reported as -2.15%. For `COc1cc(NC(=O)c2ccc(-c3ccc(Cl)cc3)o2)cc(OC)c1`, the “inhibition of IKZF1 HTRF signal” value was -48.3%. `COCCN(C(=O)c1cc(OC)c(OC)c(OC)c1)c1nc(-c2ccccc2)cs1` [eact] was tested, and the “inhibition of IKZF1 HTRF signal” value was -41.3%. For `CN(C)CCOC1=Cc2ccccc2Sc2ccc(Cl)cc21` [zotepine], the “inhibition of IKZF1 HTRF signal” value was -37.7%. In the case of `CN(C)CCCN1c2ccccc2Sc2ccc(Cl)cc21` [Chlorpromazine HCl], the “inhibition of IKZF1 HTRF signal” value is reported as -4.4%. `Cc1ccc(-c2ccc(C)cn2)nc1` [abametapir] was tested, and the “inhibition of IKZF1 HTRF signal” value was -30.6%. With `C=C1C(=O)O[C@H]2[C@H]1CC/C(C)=C\CC[C@@]1(C)O[C@@H]21` [Parthenolide ((-)-Parthenolide)] the “inhibition of IKZF1 HTRF signal” value was -18.3%. In the case of `COC(=O)Nc1nc2cc(C(=O)c3ccc(F)cc3)ccc2[nH]1`, the “inhibition of IKZF1 HTRF signal” value is reported as -13.6%. With `C[C@@H]1CC(=O)NN=C1c1ccc(NN=C(C#N)C#N)cc1` the “inhibition of IKZF1 HTRF signal” value was -27.1%. With `Nc1ccc2ncnc(NCCc3ccc(Oc4ccccc4)cc3)c2c1` the “inhibition of IKZF1 HTRF signal” value was 20.9%. For `CC1=C(/C=C/C(C)=C/C=C/C(C)=C/C=C/C=C(C)/C=C/C=C(C)/C=C/C2=C(C)CCCC2(C)C)C(C)(C)CCC1`, the “inhibition of IKZF1 HTRF signal” value was -23.6%. In the case of `c1ccc(C2(c3ccccc3)CC2=C2NCCN2)cc1` [cibenzoline], the “inhibition of IKZF1 HTRF signal” value is reported as -50%. For `C/C(=N/Nc1nnc2c(n1)[nH]c1c(C)cccc12)c1ccccn1`, the “inhibition of IKZF1 HTRF signal” value was 45.9%. For `Cc1ccc(/C=C2\CNC/C(=C\c3ccc(C)cc3)C2=O)cc1`, the “inhibition of IKZF1 HTRF signal” value was -70%. In the case of `O=C(Nc1ccc2[nH]ccc2c1)c1ccccc1`, the “inhibition of IKZF1 HTRF signal” value is reported as -24.8%. In the case of `O=C(Nc1cc(C(F)(F)F)cc(C(F)(F)F)c1)Nc1c(Br)cc(Br)cc1-c1nnn[nH]1`, the “inhibition of IKZF1 HTRF signal” value is reported as -17%. With `NC(=O)N1c2ccccc2CC(O)c2ccccc21` (stereo not drawn) [licarbazepine] the “inhibition of IKZF1 HTRF signal” value was -28.1%. `Oc1c(Cl)cc(Cl)cc1Sc1cc(Cl)cc(Cl)c1O` was tested, and the “inhibition of IKZF1 HTRF signal” value was 7.52%. For `O=C(NC(NC(=S)Nc1ccc(F)c([N+](=O)[O-])c1)C(Cl)(Cl)Cl)C(c1ccccc1)c1ccccc1` (stereo not drawn), the “inhibition of IKZF1 HTRF signal” value was -19.4%. For `C=C1/C(=C\C=C2/CCC[C@]3(C)[C@@H]([C@H](C)/C=C/[C@H](C)C(C)(C)O)CC[C@@H]23)C[C@@H](O)C[C@@H]1O` [Ercalcitriol], the “inhibition of IKZF1 HTRF signal” value was -35%. With `CCc1nc(N)nc(N)c1-c1ccc(Cl)cc1` the “inhibition of IKZF1 HTRF signal” value was 18%. `CC(=O)N(OCc1ccccc1)[C@@H]1c2cc(C#N)ccc2OC(C)(C)[C@H]1O` was tested, and the “inhibition of IKZF1 HTRF signal” value was -1.85%. In the case of `C[C@H]1[C@H](OC(=O)CCC(=O)O)O[C@@H]2O[C@@]3(C)CC[C@H]4[C@H](C)CC[C@@H]1[C@@]24OO3`, the “inhibition of IKZF1 HTRF signal” value is reported as 37.4%. For `c1ccc(-c2ccc(C(c3ccccc3)n3ccnc3)cc2)cc1` (stereo not drawn), the “inhibition of IKZF1 HTRF signal” value was 17.6%. In the case of `COC(=O)C1=C(C)NC(C)=C(C(=O)OC(C)(C)CN(C)CCC(c2ccccc2)c2ccccc2)C1c1cccc([N+](=O)[O-])c1` (stereo not drawn) [lercanidipine], the “inhibition of IKZF1 HTRF signal” value is reported as -5.35%. With `Clc1ccc2c(N3CCN(CCCN4CCN(c5ccnc6cc(Cl)ccc56)CC4)CC3)ccnc2c1` the “inhibition of IKZF1 HTRF signal” value was 17%. With `C=CCNc1c(O)cc2c(O)c1C[C@@H](C)C[C@H](OC)[C@H](O)[C@@H](C)/C=C(\C)[C@H](OC(N)=O)[C@@H](OC)/C=C\C=C(/C)C(=O)N2` [Retaspimycin (Hydrochloride)] the “inhibition of IKZF1 HTRF signal” value was -31%. `Oc1c(Cl)cc(Cl)c2cccnc12` was tested, and the “inhibition of IKZF1 HTRF signal” value was -21.5%. With `CC[C@H](CO)Nc1nc(Nc2cccc(-c3ccccn3)c2)c2ncn(C(C)C)c2n1` the “inhibition of IKZF1 HTRF signal” value was -29.5%. With `CCCCC/N=c1/ccn(Cc2ccccc2)c2ccccc12` the “inhibition of IKZF1 HTRF signal” value was -21.7%.
